From PubChem BioAssay (NCATS)
Results filed as inconclusive are left out. Active and inactive are the calls of the source. Unless noted, calls follow the shape of the dose curve; as a rule, active = well fitted curve in either direction with a large enough effect (not every such curve was filed as active); inconclusive = small, poorly fitted or top-dose-only effect, or another doubt; inactive = flat fitted curve, though single readings scatter.

Key:
[1] = biological target: Lysosomal acid glucosylceramidase (Homo sapiens) (UniProt P04062); assay: Glucocerebrosidase-p2 (AID 348; in the data active = potency below about 10 µM; also: potency is read from the fitted curve at half-maximal effect); details: purified GBA, blue fluorogenic substrate, 40 min
Outline: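 Compounds titrated from 0.6 nM upwards against 0.2 nM enzyme in pH 5.9 citric acid/KH2PO4, taurocholate, tween-20; blue fluorogenic substrate 80 uM, 40 min room temperature, stopped and read Ex 365/Em 440 for AC50.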

[2] = AP1 Signaling Pathway (AID 357); details: ME-180 AP-1-bla reporter, EGF-induced, beta-lactamase ratio, 5 h; at 7.69 µM (top of the series) unless noted;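 also: ME-180 reporter cells stimulated with EGF at its EC50 level; % is scaled to controls: 0 for no effect and ±100 for the full control effect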
Outline: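 A ratiometric CCF4 readout (405 nm excitation; 460 and 530 nm emission) quantified AP-1-driven beta-lactamase in ME-180 cells after 5 h with compound and EC50 EGF; AC50 values were derived for activators and inhibitors.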

[3] = biological target: Cytochrome P450 1A2 (Homo sapiens) (UniProt P05177); assay: p450-cyp1a2 (AID 410; calls by dose curve; also: potency is read from the fitted curve at half-maximal effect;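 as to activity change, negative = inhibition: -100% = full effect of reference inhibitor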); details: recombinant CYP1A2, luciferin-ME demethylation, luminescence; series mostly up to 57 µM
Outline: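 Inhibition was calculated relative to 57 uM furafylline (full inhibition). The reaction used human CYP1A2 at 20nM with Luciferin-ME at its Km, 100uM, driven by an NADPH-regenerating system for 60 min at room temperature.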

[4] = NFAT Signaling Pathway (AID 444); details: Jurkat NFAT-bla M1, carbachol, beta-lactamase ratio, 5 h; at 7.69 µM (top of the series) unless noted;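 also: carbachol stimulus at about its EC50 of 1 µM final; % is scaled to controls: 0 for no effect and ±100 for the full control effect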
Outline: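 Jurkat cells carrying an NFAT-driven β-lactamase reporter and co-transfected muscarinic M1 receptor were treated with compound plus carbachol (1 uM final, an EC50 level) for 5 h at 37 °C. CCF4 loading followed for 1 h at RT; 460/530 nm ratio gave %activity.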

[5] = Stat Signaling Pathway (AID 446); details: ME-180 SIE beta-lactamase reporter, IL-6 stimulated, 5 h; at 7.69 µM (top of the series) unless noted;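 also: ME-180 cervical cancer cells given 40 pM IL-6 alongside compound; SIE-controlled beta-lactamase reporter measured as 460/530 nm FRET emission ratio; % is scaled to controls: 0 for no effect and ±100 for the full control effect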
Outline: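 Screening format detects activators and inhibitors alike: ME-180 SIE-bla cells stimulated at 40 pM IL-6 for 5 hrs with compound, then dual-emission beta-lactamase read at 405 nm excitation.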

[6] = biological target: Glucocorticoid receptor (Homo sapiens) (UniProt P04150); assay: GR-EFC Redistribution (AID 451; calls by dose curve; also: potency is read from the fitted curve at half-maximal effect); details: CHO-K1 GR-EFC translocation, beta-gal luminescence, 2 h
Outline: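 CHO-K1 cells stably expressing nuclear-localized β-gal enzyme acceptor and GR fused C-terminally to the enzyme donor fragment; ligand-driven nuclear translocation restores β-gal by complementation. Compounds titrated up to 46 uM final, 2 h at 37 °C; luminescence read.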

[7] = biological target: Mitogen-activated protein kinase 10 (Mus musculus) (UniProt Q61831); assay: JNK3 AlphaScreen Assay (AID 530); details: JNK3 lysate, c-Jun phosphorylation; series mostly up to 57.1 µM;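 also: kinase came from lysate of stimulated human HepG2 cells; signal reports phosphorylation of biotinylated GST-cJun 1-79 at Ser73 with 10 µM ATP; % is scaled to controls: 0 for no effect and ±100 for the full control effect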
Outline: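 JNK3 came from HepG2 lysates pre-activated with IL-1beta and TNF-alpha and phosphorylated biotinylated GST-cJun (1-79) at 10 uM ATP, pH 7.6, room temperature. Compounds were titrated. AlphaScreen signal used anti-phospho-cJun (Ser73) antibody.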

[8] = biological target: 3',5'-cyclic-AMP phosphodiesterase 4B (Homo sapiens) (UniProt Q07343); assay: qHTS Assay for Inhibitors of PDE-IV (AID 607; active = well fitted activation curve with a large enough effect in the main read-out, with a control signal flat, not every such curve was filed as active; also: % of control where 0% means no effect); details: HEK293 ACTOne CNG channel cells, membrane potential fluorescence; series mostly up to 22.9 µM
Outline: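 The readout is membrane depolarisation from a cAMP-sensing CNG channel, detected with a potential dye at ex 535/em 590. Cells were HEK293-derived (endogenous PDE-IV) at 1000 cells/well, titrated up to 22.9 uM final.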

[9] = biological target: Cytochrome P450 3A4 (Homo sapiens) (UniProt P08684); assay: qHTS Assay for Activators of Cytochrome P450 3A4 (AID 885; active = well fitted curve in the direction sought with a large enough effect; an effect the other way counts as inactive or inconclusive; also: nearly all actives have a fitted effect of over 65% in size); details: recombinant CYP3A4, Luciferin-PPXE luminescence, 60 min; series mostly up to 57.1 µM
Outline: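 Steps: enzyme/substrate mix dispensed; compound added, 10 min RT; NADPH regeneration solution added, 60 min RT; luciferin detection buffer stops reaction; 20 min later luminescence measured.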

[10] = qHTS Assay for Lipid Storage Modulators (AID 1519; calls by dose curve); details: Drosophila S3 cells, BODIPY lipid droplet/cell ratio, laser cytometry, cells loaded with oleic acid; for activity change, negative = inhibition: at 57.5 µM (top of the series)
Outline: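 Cells seeded at 5,000 per well were treated with compounds over a concentration series and loaded with oleic acid (400 uM, as added). Lipid droplet fluorescence (488 nm excitation, 500-530 nm channel) was read by laser-scanning cytometry and normalized to 20 uM Triacsin C.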

[11] = Primary qHTS for small molecule stabilizers of the endoplasmic reticulum resident proteome: Secreted ER Calcium Modulated Protein (SERCaMP) assay (AID 1508630; active = well fitted curve in the direction sought with a large enough effect; an effect the other way counts as inactive or inconclusive; also: % is scaled to controls: 0 for no effect and ±100 for the full control effect); details: SH-SY5Y GLuc-SERCaMP (Gaussia luciferase released on ER calcium loss) secretion, thapsigargin, luminescence; series mostly up to 38.4 µM
Outline: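 GLuc-SERCaMP-expressing SH-SY5Y cells, pretreated 16 h with compound, are challenged with thapsigargin to empty ER calcium stores; after 4 h, coelenterazine is added directly to the medium and luminescence is imaged.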

[12] = measured here: cell count channel max response
[13] = measured here: lipid channel max response

Sequence of Cytochrome P450 3A4 (Homo sapiens) (P08684 whole entry, looked up): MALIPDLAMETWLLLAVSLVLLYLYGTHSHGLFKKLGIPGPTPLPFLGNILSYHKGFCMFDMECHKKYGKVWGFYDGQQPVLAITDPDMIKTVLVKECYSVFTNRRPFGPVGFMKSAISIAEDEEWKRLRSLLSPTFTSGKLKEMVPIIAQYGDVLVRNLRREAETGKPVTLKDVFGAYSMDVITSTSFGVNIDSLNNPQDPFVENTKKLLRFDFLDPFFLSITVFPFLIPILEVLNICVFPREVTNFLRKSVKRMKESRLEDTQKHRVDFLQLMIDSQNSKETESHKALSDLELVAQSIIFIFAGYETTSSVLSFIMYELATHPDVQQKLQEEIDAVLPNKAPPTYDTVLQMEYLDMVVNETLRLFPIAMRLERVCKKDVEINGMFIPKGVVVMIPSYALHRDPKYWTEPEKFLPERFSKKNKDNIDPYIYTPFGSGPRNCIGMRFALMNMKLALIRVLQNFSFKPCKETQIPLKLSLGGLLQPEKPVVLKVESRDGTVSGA
Sequence of Cytochrome P450 1A2 (Homo sapiens) (P05177 whole entry, looked up): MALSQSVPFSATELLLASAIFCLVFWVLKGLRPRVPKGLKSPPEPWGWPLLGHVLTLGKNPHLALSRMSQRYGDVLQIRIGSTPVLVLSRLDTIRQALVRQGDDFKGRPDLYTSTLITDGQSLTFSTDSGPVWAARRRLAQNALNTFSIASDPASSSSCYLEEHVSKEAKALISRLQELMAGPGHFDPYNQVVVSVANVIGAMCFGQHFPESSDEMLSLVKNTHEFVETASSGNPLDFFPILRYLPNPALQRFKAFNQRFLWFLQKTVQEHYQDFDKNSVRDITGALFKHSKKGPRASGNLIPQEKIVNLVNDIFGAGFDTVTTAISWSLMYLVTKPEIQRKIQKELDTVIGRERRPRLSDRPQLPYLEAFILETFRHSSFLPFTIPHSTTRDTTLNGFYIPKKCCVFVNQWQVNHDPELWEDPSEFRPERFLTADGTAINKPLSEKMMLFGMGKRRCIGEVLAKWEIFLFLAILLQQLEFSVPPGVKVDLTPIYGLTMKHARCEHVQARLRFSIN
Sequence of Lysosomal acid glucosylceramidase (Homo sapiens) (P04062 whole entry, looked up): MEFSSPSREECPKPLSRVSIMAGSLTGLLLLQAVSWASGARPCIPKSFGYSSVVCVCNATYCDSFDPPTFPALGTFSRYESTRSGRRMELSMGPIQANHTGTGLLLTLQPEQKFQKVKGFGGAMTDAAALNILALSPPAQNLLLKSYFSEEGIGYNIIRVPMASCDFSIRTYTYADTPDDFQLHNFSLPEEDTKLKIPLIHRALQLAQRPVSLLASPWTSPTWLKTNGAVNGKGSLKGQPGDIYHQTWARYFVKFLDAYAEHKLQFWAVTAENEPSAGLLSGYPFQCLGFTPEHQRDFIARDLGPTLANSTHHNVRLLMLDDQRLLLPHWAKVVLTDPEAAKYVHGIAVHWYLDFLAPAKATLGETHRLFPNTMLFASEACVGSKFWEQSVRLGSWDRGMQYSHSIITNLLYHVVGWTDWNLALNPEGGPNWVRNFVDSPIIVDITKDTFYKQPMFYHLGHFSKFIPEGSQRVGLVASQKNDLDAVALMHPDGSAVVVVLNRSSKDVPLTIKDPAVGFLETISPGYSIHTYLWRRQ
Sequence of 3',5'-cyclic-AMP phosphodiesterase 4B (Homo sapiens) (Q07343 whole entry, looked up): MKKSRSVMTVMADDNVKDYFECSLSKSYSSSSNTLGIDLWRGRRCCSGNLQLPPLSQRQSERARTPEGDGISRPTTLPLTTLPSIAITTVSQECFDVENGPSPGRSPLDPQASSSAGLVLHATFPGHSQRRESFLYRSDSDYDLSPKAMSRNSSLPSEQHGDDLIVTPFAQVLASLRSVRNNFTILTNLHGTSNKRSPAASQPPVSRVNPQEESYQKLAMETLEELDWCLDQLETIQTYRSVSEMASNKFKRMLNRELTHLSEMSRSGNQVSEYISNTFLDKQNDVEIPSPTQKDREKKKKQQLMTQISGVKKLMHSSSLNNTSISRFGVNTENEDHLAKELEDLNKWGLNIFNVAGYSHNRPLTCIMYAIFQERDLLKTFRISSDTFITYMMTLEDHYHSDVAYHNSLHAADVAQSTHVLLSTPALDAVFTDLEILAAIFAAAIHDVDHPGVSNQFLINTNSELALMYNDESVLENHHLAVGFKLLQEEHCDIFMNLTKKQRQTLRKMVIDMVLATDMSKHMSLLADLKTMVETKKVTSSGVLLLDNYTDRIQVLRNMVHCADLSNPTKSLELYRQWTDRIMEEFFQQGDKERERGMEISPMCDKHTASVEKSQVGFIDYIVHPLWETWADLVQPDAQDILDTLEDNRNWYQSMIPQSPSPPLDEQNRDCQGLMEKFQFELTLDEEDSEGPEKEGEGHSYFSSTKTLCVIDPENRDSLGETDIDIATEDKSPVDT
Sequence of Glucocorticoid receptor (Homo sapiens) (P04150 whole entry, looked up, the tested form may be a part): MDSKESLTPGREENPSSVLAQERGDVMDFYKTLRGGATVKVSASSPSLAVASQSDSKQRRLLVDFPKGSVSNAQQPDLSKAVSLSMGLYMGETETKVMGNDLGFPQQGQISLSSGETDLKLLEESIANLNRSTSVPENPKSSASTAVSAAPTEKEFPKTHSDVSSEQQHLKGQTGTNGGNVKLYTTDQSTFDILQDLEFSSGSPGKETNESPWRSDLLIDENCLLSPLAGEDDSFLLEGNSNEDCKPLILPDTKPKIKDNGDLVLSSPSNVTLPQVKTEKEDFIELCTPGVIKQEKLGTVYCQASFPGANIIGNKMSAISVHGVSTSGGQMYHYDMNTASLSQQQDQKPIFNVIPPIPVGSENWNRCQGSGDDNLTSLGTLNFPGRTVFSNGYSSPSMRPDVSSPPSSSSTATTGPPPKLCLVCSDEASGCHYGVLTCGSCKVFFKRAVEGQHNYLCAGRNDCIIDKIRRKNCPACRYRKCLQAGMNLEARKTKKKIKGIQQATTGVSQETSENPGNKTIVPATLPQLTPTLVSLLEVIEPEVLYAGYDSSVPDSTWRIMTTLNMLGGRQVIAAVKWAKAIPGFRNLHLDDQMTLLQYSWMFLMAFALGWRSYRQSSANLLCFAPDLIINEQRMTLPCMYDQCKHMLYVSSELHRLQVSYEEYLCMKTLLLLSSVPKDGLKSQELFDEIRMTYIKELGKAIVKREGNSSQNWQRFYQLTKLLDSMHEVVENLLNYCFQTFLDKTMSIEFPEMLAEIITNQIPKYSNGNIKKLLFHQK

O=C(Nc1cccc(F)c1)N1CCCC2(CCN(S(=O)(=O)c3ccccc3)CC2)C1
13.8%: max response [10, 12]
inactive: Potency [1] > 11.4 µM | activity change, negative = inhibition [2] -9.39% | Potency [3] | activity change, negative = inhibition [4] -29.9% | activity, negative = inhibition [5] -7.25% | Potency [6] > 46 µM | outcome [7] | Potency [8] | Potency [9] | activity change, negative = inhibition [10] 1.65% | Potency [11]
17.3%: max response [10, 13]

COc1ccc(NC(=O)N2CCCC3(CCN(S(C)(=O)=O)CC3)C2)cc1
inactive: Potency [1] > 11.4 µM | activity change, negative = inhibition [2] -11.2% | Potency [3] | activity change, negative = inhibition [4] 21.9% | activity, negative = inhibition [5] 17.2% | Potency [6] > 46 µM | outcome [7] | Potency [8] | Potency [9] | activity change, negative = inhibition [10] 3.48% | Potency [11]
-9.3%: max response [10, 12]
-4.34%: max response [10, 13]

O=C(c1csnn1)N1CCC[C@@]2(CCN(c3ccccn3)C2)C1
inactive: Potency [1] > 11.4 µM | activity change, negative = inhibition [2] -10.6% | Potency [3] | activity change, negative = inhibition [4] -7.38% | activity, negative = inhibition [5] 8.47% | Potency [6] > 46 µM | outcome [7] | Potency [8] | Potency [9] | activity change, negative = inhibition [10] 3.43% | Potency [11]
10.9%: max response [10, 13]
4.63%: max response [10, 12]

COc1ccc(C(=O)N2CCC3(CCCN(Cc4ccncc4)C3)CC2)cc1
inactive: Potency [1] > 11.4 µM | activity change, negative = inhibition [2] -3.23% | Potency [3] | activity change, negative = inhibition [4] -17.9% | activity, negative = inhibition [5] 2.74% | Potency [6] > 46 µM | outcome [7] | Potency [8] | Potency [9] | activity change, negative = inhibition [10] 3.4% | Potency [11]
8.92%: max response [10, 13]
2.99%: max response [10, 12]

Cc1noc(C)c1C(=O)N1CCC2(CCCN(C(=O)Nc3cccc(F)c3)C2)CC1
active: Potency [3] 15.8 µM
19.9%: max response [10, 13]
inactive: Potency [1] > 11.4 µM | activity change, negative = inhibition [2] -3.17% | activity change, negative = inhibition [4] -8.48% | activity, negative = inhibition [5] -0.0561% | Potency [6] > 46 µM | outcome [7] | Potency [8] | Potency [9] | activity change, negative = inhibition [10] 5.45% | Potency [11]
9.33%: max response [10, 12]

O=C(Nc1cccc(F)c1)N1CC[C@@]2(CCCN(C(=O)c3ccco3)C2)C1
inactive: Potency [1] > 11.4 µM | activity change, negative = inhibition [2] 1.78% | activity change, negative = inhibition [4] -0.255% | activity, negative = inhibition [5] 8.88% | Potency [6] > 46 µM | outcome [7] | Potency [8] | Potency [9] | activity change, negative = inhibition [10] 0.339% | Potency [11]
-5.34%: max response [10, 12]
active: Potency [3] 25.1 µM
-1.46%: max response [10, 13]

CN1CCCC2(CCN(C(=O)c3cnccn3)CC2)C1
3.48%: max response [10, 13]
2.95%: max response [10, 12]
inactive: Potency [1] > 11.4 µM | activity change, negative = inhibition [2] -9.74% | Potency [3] | activity change, negative = inhibition [4] -25% | activity, negative = inhibition [5] 3.76% | Potency [6] > 46 µM | outcome [7] | Potency [8] | Potency [9] | activity change, negative = inhibition [10] -0.798% | Potency [11]

COC(=O)N1CCC2(CCCN(c3ccc(-c4ccccc4)cc3)C2)CC1
11%: max response [10, 12]
active: Potency [3] 20 µM
-21.4%: max response [10, 13]
inactive: Potency [1] > 11.4 µM | activity change, negative = inhibition [2] -0.311% | activity change, negative = inhibition [4] -18.6% | activity, negative = inhibition [5] 3.59% | Potency [6] > 46 µM | outcome [7] | Potency [8] | Potency [9] | activity change, negative = inhibition [10] -29.2% | Potency [11]

CS(=O)(=O)N1CCC2(CCCN(c3ccccn3)C2)CC1
active: Potency [3] 25.1 µM
15.6%: max response [10, 13]
5.95%: max response [10, 12]
inactive: Potency [1] > 11.4 µM | activity change, negative = inhibition [2] -3.01% | activity change, negative = inhibition [4] 4.17% | activity, negative = inhibition [5] 7.37% | Potency [6] > 46 µM | outcome [7] | Potency [8] | Potency [9] | activity change, negative = inhibition [10] 2.39% | Potency [11]

CC(C)NC(=O)N1CC2(CCN(C(=O)c3ccncc3)CC2)C1
11.6%: max response [10, 12]
inactive: Potency [1] > 11.4 µM | activity change, negative = inhibition [2] 13% | Potency [3] | activity change, negative = inhibition [4] 10.6% | activity, negative = inhibition [5] 7.63% | Potency [6] > 46 µM | outcome [7] | Potency [8] | Potency [9] | activity change, negative = inhibition [10] -0.244% | Potency [11]
15.6%: max response [10, 13]

O=C(Nc1cccc(F)c1)N1CC[C@@]2(CCCN(C(=O)c3cccc(F)c3)C2)C1
12.4%: max response [10, 12]
22.3%: max response [10, 13]
inactive: Potency [1] > 11.4 µM | activity change, negative = inhibition [2] -6.61% | activity change, negative = inhibition [4] 16.9% | activity, negative = inhibition [5] -1.65% | Potency [6] > 46 µM | outcome [7] | Potency [8] | Potency [9] | activity change, negative = inhibition [10] 6.49% | Potency [11]
active: Potency [3] 12.6 µM

CC(=O)N1CCC[C@@]2(CCN(Cc3ccccc3)C2)C1
inactive: Potency [1] > 11.4 µM | activity change, negative = inhibition [2] -2.69% | Potency [3] | activity change, negative = inhibition [4] 17.1% | activity, negative = inhibition [5] -3.06% | Potency [6] > 46 µM | outcome [7] | Potency [8] | Potency [9] | activity change, negative = inhibition [10] 6.41% | Potency [11]
16.4%: max response [10, 13]
8.55%: max response [10, 12]

CC(=O)N1CCC[C@@]2(CCN(c3ccncc3)C2)C1
inactive: Potency [1] > 11.4 µM | activity change, negative = inhibition [2] 2.82% | Potency [3] | activity change, negative = inhibition [4] 3.22% | activity, negative = inhibition [5] -0.448% | Potency [6] > 46 µM | outcome [7] | Potency [8] | Potency [9] | activity change, negative = inhibition [10] 2.25% | Potency [11]
14.8%: max response [10, 13]
8.59%: max response [10, 12]
